# Screening data: PubChem, National Center for Advancing Translational Sciences (NCATS)
# D2 ag-1: agonists of human D2 dopamine receptor (beta-arrestin); 360,000 compounds, 0.084% hits; AID 624465; DiscoveRx PathHunter D2 beta-arrestin, luminescence, 90 min; 100% = 57 uM dopamine signal; activation, % (test concentration not listed); P14416; in the data active = activation above about 40%; inconclusive = between about 15% and that limit
# Target sequence (P14416 whole entry, looked up): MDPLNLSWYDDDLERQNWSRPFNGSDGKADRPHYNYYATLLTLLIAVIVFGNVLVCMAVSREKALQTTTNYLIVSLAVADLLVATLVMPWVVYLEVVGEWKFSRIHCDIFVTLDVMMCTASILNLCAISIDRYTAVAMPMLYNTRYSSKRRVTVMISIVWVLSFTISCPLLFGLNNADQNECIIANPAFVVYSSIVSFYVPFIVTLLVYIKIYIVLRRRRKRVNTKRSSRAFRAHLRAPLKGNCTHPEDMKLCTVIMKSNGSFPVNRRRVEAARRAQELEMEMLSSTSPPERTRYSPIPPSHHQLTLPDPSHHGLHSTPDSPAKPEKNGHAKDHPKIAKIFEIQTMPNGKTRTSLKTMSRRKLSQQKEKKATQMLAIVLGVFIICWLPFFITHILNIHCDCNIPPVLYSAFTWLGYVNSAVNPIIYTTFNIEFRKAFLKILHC
#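 Agonist mode: compounds alone added to overnight-plated D2 PathHunter cells for 90 min at 37 C, with 57 uM final dopamine (EC100) defining full response. Beta-arrestin recruitment detected by chemiluminescent reagent, read after 1 h at ambient temperature.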
# D2 ag-2: agonists of human D2 dopamine receptor; HEK293 T-REx D2 cells, calcium flux agonist mode; activation, % at 2 µM; 340,000 compounds, 0.53% hits; AID 485358;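 active = activation over 3 SD above normal in the single-dose calcium agonist read, cut at about 30% in these data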; note: 0% is about no effect
#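 Agonism scored from kinetic calcium signal (1 read/sec, 180 s) following compound pin transfer, after a 10 s baseline. Cells: HEK293 Trex line expressing inducible D2 receptor coupled to calcium, dye-loaded after overnight culture at 30 C.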
# D2 PAM-1: human D2 receptor positive allosteric modulation. potentiation, % (no concentration beside the values). 360,000 compounds, 0.23% hits. P14416. DiscoveRx D2 beta-arrestin cells, luminescence, 90 min; 100% = 57 uM dopamine signal; in the data active = potentiation above about 50%; inconclusive = mostly about 30% to 49%
#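 D2 cells co-treated with compound plus 50 nM dopamine (EC20) for 90 min at 37 deg C to detect potentiation. Beta-arrestin recruitment was read as enzyme-fragment luminescence after 1 h at ambient temperature. Full response was set by 57 uM dopamine.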
# D2 PAM-2: D2 dopamine receptor (human) potentiation. HEK293 T-REx D2, calcium flux, EC20 dopamine potentiation. potentiation, % at 10 µM. P14416. 340,000 compounds, 0.34% hits;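 active = potentiation over 3 SD above the plate norm, cut at about 30% in these data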; note: 0% is about no effect
#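 Primary screen. Calcium kinetics in induced HEK293 T-REx D2 cells: compound pre-addition 180 s, EC20 dopamine, 180 s more.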
# D2 antag: antagonists of human D2 dopamine receptor | inhibition, % at 10 µM | 340,000 compounds, 2% hits | P14416 | AID 485344 | HEK293 TREx D2 cells, calcium flux, dopamine EC80; in the data active = inhibition above about 30%; inactive = below that, where a call was filed; note: 0% is about no effect
#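 Tetracycline-induced HEK293 TREx cells expressing D2 receptor forced-coupled to calcium signalling, loaded with no-wash calcium dye. Compounds added and calcium flux read 180 s, then dopamine added at EC80 and read a further 180 s.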
# The depositor's hits bear a star; ? = inconclusive; · = no result given. The list is not random: actives were taken first. Their share in the collection is about 2.4%.
SMILES,D2 ag-1,D2 ag-2,D2 PAM-1,D2 PAM-2,D2 antag
CN1CCN(c2oc(-c3cccs3)nc2S(=O)(=O)c2ccccc2)CC1,-6,0,-38,-25,-35
O=C(Cc1ccccc1)NCCSCc1ccc(Cl)cc1,-4,-1,0,-6,8
O=c1c(-c2ccc(Cl)cc2)cnc2n1CCS2,-3,0,-1,3,-19
O=C(CN1CCCC1)N1c2ccccc2Sc2ccc(Cl)cc21,4,0,-6,-6,10
Cc1c(Cl)c(C(=O)Nc2nc3ccccc3n2CCN2CCCCC2)nn1C,·,-1,·,35*,-15
Nc1ncnc2c1ncn2[C@@H]1O[C@H](CNCc2ccc(OCC(=O)Nc3nccs3)cc2)[C@@H](O)[C@H]1O,-2,·,-2,·,·
CC[C@H](C)[C@H](NC(N)=O)C(=O)NCCc1ccc(OC)cc1,-3,0,-3,-5,11
CCOC(=O)C1CCCN(C(=O)c2[nH]c(C(F)(F)F)nc2-c2ccccc2)C1 (stereo not given),-5,·,-5,·,·
CCOc1ccc(Br)cc1S(=O)(=O)N1CCCC1,0,0,-3,0,54*
CCn1cc(C(=O)NCc2ccc3c(c2)OCO3)c(=O)c2ccc(C)nc21,·,0,·,6,-21
COc1n[nH]c(C(=O)Nc2cc(Cl)ccc2Cl)c1[N+](=O)[O-],-7,0,-3,7,32*
COc1ccc(NC(=O)c2cn(-c3ccccc3)nc2-c2cc3ccccc3o2)cc1,-3,0,-1,-10,-2
COc1ccc(C2N(C(=O)N(C)C)CCN2S(=O)(=O)c2ccc(OC)cc2)cc1 (stereo not given),-2,0,-5,22,37*
Cc1cc(C(C)(C)C)ccc1OC(=O)C1=CC=CN2CCS(=O)(=O)N=C12,-5,1,1,7,40*
C/C(=N\NC(=O)c1ccccc1F)c1ccc(C#N)cc1,0,2,-4,5,36*
Cc1ccc(Nc2nc3ccccc3s2)cc1,1,0,-13,-1,-17
CN(CCc1ccccn1)C(=O)CCC1CCCN(C(=O)NC2CCCCC2)C1 (stereo not given),0,1,-4,-9,-13
Oc1ccc(NC(=S)Nc2ccc(O)cc2)cc1,12,-1,-2,31*,17
O=C1C=C(Nc2cccnc2)c2ccccc2C1=O,12,·,58*,·,·
CCN(CC)CCNC(=O)C(Cl)=C1C(Cl)=C(Cl)C(Cl)=C1Cl,1,·,-27,·,·
Cc1ccc(NS(=O)(=O)c2ccc(C)c(NC(=O)COc3ccccc3)c2)c(C)c1,-8,-1,-1,-4,67*
CC(=O)c1c(N2CCCC2)[nH]c(-c2ccccc2)nc1=S,-1,2,-20,-2,2
Cc1ccc(C)c(NC(=O)Cn2c(=O)n(-c3ccccc3C)c(=O)c3c2c2cc(C)ccc2n3C)c1,·,-1,·,11,·
COc1ccc(-c2noc(N3CCC(C(=O)NCc4ccccc4Cl)CC3)n2)cc1,-2,1,-3,14,48*
Cc1cccc(/C=N\NC(=O)c2ccc(Cl)cc2)c1O,0,-1,-14,-31,30*
SMILES,D2 ag-1,D2 ag-2,D2 PAM-1,D2 PAM-2,D2 antag
O=C(C1CC1)N1CCc2cc(Br)cc(S(=O)(=O)N3CCN(c4ccccn4)CC3)c21,-2,1,10,-1,46*
CCOC(=O)C1=C(CSc2nc(-c3ccncc3)ccc2C#N)OC(N)=C(C#N)C1c1ccc(OC)cc1 (stereo not given),6,0,18,0,17
CCC(=O)Nc1sc2c(c1C(=O)Nc1ccccc1C)CCC(C)C2 (stereo not given),·,0,·,2,·
Cc1ccccc1C(=O)NC1CCN(Cc2ccccc2)CC1,-1,-2,-17,-21,19
COc1ccc(S(=O)(=O)NCc2cn3c(C)csc3n2)cc1F,-2,0,2,8,32*
O=C(NCCc1ccccc1)c1ccc(-c2ccccc2Cl)o1,1,-1,-97,-18,30*
CC(C)COC(=O)c1ccc2c(c1O)C(=O)c1ccccc1C2=O,13,0,62*,-1,2
O=C(Cc1ccccc1)Nc1ccc(Br)c(Cl)c1,0,-2,-14,31*,-10
Cn1cccc1-c1cc(C(=O)N/N=C/c2ccc([N+](=O)[O-])cc2)[nH]n1,-5,0,-4,-6,10
Cc1cc(NS(=O)(=O)c2ccc(NC(=O)c3ccc([N+](=O)[O-])c(Cl)c3)cc2)no1,-2,·,12,·,·
CC(Oc1ccccc1)C(=O)N(CCC1=CCCCC1)c1c(N)n(Cc2ccccc2)c(=O)[nH]c1=O (stereo not given),-5,0,-11,-1,6
O=C(CCn1c(=O)sc2ccccc21)NCc1cccs1,-1,-1,-14,-6,32*
COc1ccc(C)cc1NC(=S)NC(C)c1ccc(OC)c(OC)c1 (stereo not given),0,1,53*,-2,-11
COc1ccc(Br)cc1CNc1ccc(O)cc1,10,-1,55*,·,13
Cc1cc(NC(=O)CCc2ccc(-c3ccccc3)o2)no1,-6,0,-19,-16,33*
O=C(NC1CCCC1)c1ccc2nc(-c3ccco3)c(-c3ccco3)nc2c1,7,-1,26,-7,33*
CCOc1ccc(S(=O)(=O)NCCC(=O)NCC(c2ccco2)N2CCCCC2)cc1 (stereo not given),7,0,-3,10,-5
CC(=O)N1CCC(C(=O)NCCOc2cccc(C)c2)CC1,1,-1,1,-2,35*
CCc1ccc(NC(=O)Cn2c(=O)n(CCC(=O)NCCc3ccc(Cl)cc3)c(=O)c3ccccc32)cc1,·,·,·,-6,·
Brc1ccc(-c2cn3c(n2)SCC3)cc1,3,-1,-2,19,33*
CC(=O)N1CCN(C(C)=O)C1c1ccccc1,-3,0,-1,3,-12
CCOc1ccc(/C=N/Nc2nc(=O)[nH]nc2C)cc1OC,-2,0,-3,44*,-16
Cc1c(C(=O)N/N=C/c2ccoc2)cccc1[N+](=O)[O-],2,-1,-9,12,67*
CCn1c(CNC(=O)c2ccc(OC)cc2)nnc1SCC(=O)Nc1cccc(C)c1C,·,1,·,-1,·
Cc1cccc(COc2ccc(/C=C3/C(=O)N(C)C(=S)N3C)cc2)c1,1,-1,-1,-2,31*
CC(Oc1ccc(Br)cc1)C(=O)NC1CCN(Cc2ccccc2)CC1 (stereo not given),-5,0,-32,2,64*
CCOC(=O)C1CCCN(Cc2ccc(OCc3ccccc3)cc2)C1 (stereo not given),-1,10,-83,-38,86*
Clc1ccc2c(c1)C(N1CCNCC1)Cc1ccccc1S2 (stereo not given),-3,1,-38,-28,99*
CCOc1cc(CN2CCN(CCOCCO)CC2)ccc1OC,-2,0,-8,2,-5
